Experimental data from PubChem BioAssay (NCI).
This is part of a sample that, as a whole, favours compounds with a hit. Of some 83,000 tested, about 20% had one in any assay.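 Treatment: one concentration, 48 hours, 96-well format. Scoring: percent growth, with anything below 10 considered active.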 Calls of active or inactive are those of the source.

What follows are compounds tested on MDA-MB-468 breast (assay: NCI-60 one-dose screen, 48 h (100 = growth as untreated, 0 = no growth, -100 = all killed)). Conditions: 10 µM unless noted.

Row | SMILES | growth
1 | CCNC(=O)Oc1ccc(/C(=C(/C)c2ccc(Cl)cc2)c2ccc(OCCN(C)C)cc2)cc1 | 67% (inactive)
2 | O=C(NCCCNc1cc(-c2cn(-c3ccccc3)nc2-c2cccc(O)c2)ccn1)c1ccc(F)cc1 | -41.4% (active)
3 | COc1cc(/C=C2\C(=O)N(CCCOc3cc(O)c4c(=O)cc(-c5ccccc5)oc4c3)c3ccccc32)cc(OC)c1O | 89.4% (inactive)
4 | CCOC(=O)c1c(C)n(-c2ccc(Cl)cc2)c2ccc(OC(=O)/C=C/c3ccccc3)cc12 | 22.9% (inactive)
5 | Nc1n[nH]c2ccc([C@@H]3Nc4ccc5[nH]ncc5c4[C@H]4[C@H]5CCC(C5)[C@H]43)cc12 | 28.1% (inactive)
6 | O=C(CS)OCC(COC(=O)CS)(COC(=O)CS)COC(=O)CS | 78.8% (inactive)
7 | C=CCSC1=NC2C(N(CC)C(=O)N2CC)N1/N=C/C=C/c1ccccc1OC (configuration not stated) | 29.6% (inactive)
8 | O=C(CCl)Nc1ccc2c(c1)C(=O)c1ccc(NC(=O)CCl)cc1C2=O | -75.7% (active)
9 | Nc1ccc(Cl)c(S(=O)(=O)O)c1 | 99.3% (inactive)
10 | CCOC(=O)c1ccc(-c2ccc3cc(OC)ccc3c2)nc1C | 119% (inactive)
11 | CCCCCCCC/C=C\CCCCCCCCOc1cccc(CC(=O)NCC[N+]2(C)CCCC2)c1 | 71.8% (inactive)
12 | O=C(Nc1ccc(-c2nc(-c3cccc(O)c3)c(-c3ccnc(Br)c3)[nH]2)cc1)c1ccccc1 | 7.45% (active)
13 | NC(CSC(c1ccccc1)(c1ccccc1)c1ccc2c(c1)OCO2)C(=O)O (configuration not stated) | -56.6% (active)
14 | COc1cc(-c2cc(-c3nc4ccc(Cl)cc4[nH]3)[nH]n2)cc(OC)c1OC | 35.9% (inactive)
15 | CC(C)=CCc1c(O)c(CC=C(C)C)c2c(c1O)C(=O)C1=C[C@@H]3C[C@H]4C(C)(C)O[C@@](C/C=C(\C)C(=O)O)(C3=O)[C@@]14O2 | -45.1% (active)
16 | Cn1nc(Nc2ccccc2)c(C(=O)NN)c1N | 100% (inactive)
17 | FC(F)(F)c1ccc(-c2cnc(-n3cc(COCCN4CCCCC4)nn3)nc2NC2CCCCCC2)cc1 | 16.1% (inactive)
18 | COc1ccc(/C=C2\COc3ccc(O)cc3C2=O)cc1 | 85.7% (inactive)
19 | CC(=O)Nc1ccc(-c2cc3c(NCc4ccc(F)cc4)ncnc3s2)cc1 | 69.7% (inactive)

Row | SMILES | growth
20 | CC/C(=N\N=C(/CC)c1ccc(Br)cc1)c1ccc(Br)cc1 | 110% (inactive)
21 | C=C1c2c(C)nn(-c3ccc(O)cc3)c2N(C)C23C[C@@H]1C1(C)c4c(C)nn(-c5ccc(O)cc5)c4N(C)C(C)(C[C@H]12)C3 (some centres not stated) | -5.71% (active)
22 | CCC12OC(COc3ccccc3)CN1CCN2c1ccccc1 (configuration not stated) | 97.4% [100 µM] (inactive)
23 | Oc1ccccc1C=NCC1CCC(CN=Cc2ccccc2O)CC1 (configuration not stated) | 74.4% (inactive)
24 | Cn1c2c(c3ccc(Cl)cc31)-n1cccc1C2=O | 104% (inactive)
25 | CCOC(=O)c1cc(C(=O)c2ccc(F)cc2F)n2ccccc12 | 102% (inactive)
26 | COc1ccc2nc3cc(Cl)ccc3c(NCCNCC(O)CO)c2c1 (configuration not stated) | -8.61% (active)
27 | Nc1c(C(=O)Nc2cccc3c2OCCO3)sc2nc3c(cc12)CN(Cc1ccccc1)CC3 | 38.8% (inactive)
28 | CC(=O)N1N=C(c2cccc(Nc3ccncc3)c2)CC1c1ccc2c(c1)OCO2 (configuration not stated) | 85.5% (inactive)
29 | C=CC[P+](c1ccccc1)(c1ccccc1)c1ccccc1 | 10.9% (inactive)
30 | N#Cc1c(-c2ccc(C(F)(F)F)cc2)cc(NCC2CCS(=O)(=O)CC2)n2c1nc1ccccc12 | 78.1% (inactive)
31 | Cc1ccccc1CNc1c2ccccc2nc2ccccc12 | 5.84% (active)
32 | COc1ccc(C(=O)C/C(=C\c2ccc(O)c(OC)c2)C(=O)NN)cc1 | 27.6% (inactive)
33 | CNC(=O)c1c(NC(=O)c2ccc(F)cc2F)sc2c1CCC(=O)C2 | -15.5% (active)
34 | C=C(C)[C@@H]1CC[C@]2(C(=O)NC(COC(=O)C(Cl)Cl)(COC(=O)C(Cl)Cl)COC(=O)C(Cl)Cl)CC[C@]3(C)[C@H](CC[C@@H]4[C@@]5(C)CC[C@H](OC(C)=O)C(C)(C)[C@@H]5CC[C@]43C)[C@@H]12 | 61.7% (inactive)
35 | CN(C)C(=O)SC1=C(c2c(Cl)cccc2Cl)C(=O)c2ccccc21 | -86.5% (active)
36 | Cc1ccc(C(=O)Nc2ccc(CN3CCN(C)CC3)c(C(F)(F)F)c2)cc1C#Cc1cnc2cccnn12 | -85.9% (active)
37 | Cn1ccnc1C(=O)/C=C/c1ccc(CC(=O)Nc2ccc(Br)cc2)cc1 | 0.947% (active)
